Most compounds without a hit are left out; they make up all but 2.1% or so of the library.
aSyn rescue – qHTS of alpha-syn Inhibitors; Yeast expressing alpha-synuclein, growth rescue, BacTiter-Glo, 24 h; Potency, µM (series often up to 46.1 µM), for the others: at the top dose growth rescue (activation), actives largely listed as activators; hit rate 0.14% among 370,000; AID 652106, 2013; also: % of control where 0% means no effect; nearly all actives have a fitted effect of over 65% in size
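Screening used galactose-induced yeast with toxic alpha-synuclein levels, exposed to compound for 24 hr at 30 deg C. Cell growth, read with BacTiter-Glo luminescence, gave the measured signal.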
Abeta yeast res – qHTS for compounds that reverse cellular toxicity of Amyloid beta (A-beta) peptide in yeast: Primary Screen. hit rate 0.063% among 410,000. Potency, µM (top dose mostly 46.1 µM), most hits filed as activators. AID 1347071, 2019. yeast expressing A-beta42, growth rescue, OD600, 48 h; response scale: 0% DMSO, 100% iron-clioquinol control; also: nearly all actives have a fitted effect of over 55% in size
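Growth rescue measured by 600 nm absorbance after 48 h yeast culture at 30 C with compound. Values normalized between DMSO and an equimolar ferric chloride plus clioquinol control.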
FUS suppressor – qHTS for Suppressors of FUS Proteinopathy: Primary screen using FUS-linked yeast assay; S. cerevisiae FUS-expressing, growth rescue, OD600, 24 h; Potency, µM (doses to about 76.6 µM), usual class: activators; hit rate 0.24% among 390,000; AID 1347120, 2019;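 also: plate controls were DMSO vehicle for no effect and reference control for full effect; nearly all actives have a fitted effect of over 55% in size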
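Compound concentration series was pinned onto galactose-induced FUS-expressing yeast seeded at OD 0.005. Plates sat 24hr at 30C; absorbance at 600 nm gave growth. DMSO served as background control.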
TDP-43 yeast inh – qHTS of TDP-43 Inhibitors; TDP-43 expressing yeast growth rescue, BacTiter-Glo, 24 h; Potency, µM (highest dose often 46.1 µM), without a hit: top-dose growth rescue (activation), hits mostly activators; AID 652104, 2013; hit rate 1.8% among 410,000; also: % of control where 0% means no effect; nearly all actives have a fitted effect of over 50% in size
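Cell-based yeast growth screen: TDP-43 expression induced in galactose, inoculum OD600=0.02 after raffinose pregrowth to mid-log. Read-out BacTiter-Glo luminescence at 24 hr, 30 deg C; inhibition of toxicity seen as signal increase.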
The depositor's hits bear a star; i = inactive; ? = inconclusive; nt = no result given. Calls follow the shape of the dose curve; as a rule, active = well fitted curve in the direction sought with a large enough effect; inconclusive = small, poorly fitted or top-dose-only effect, or another doubt; inactive = no such curve, though single readings can be large; an effect the other way counts as inactive or inconclusive. Potency is read from the fitted curve at half-maximal effect.

SMILES | aSyn rescue | Abeta yeast res | FUS suppressor | TDP-43 yeast inh
CNC(=S)N1N=C(c2ccc(OC)cc2)CC1c1ccccc1Cl (stereo unspecified) | -14% | i | i | 3.2µM*
O=C(Nc1nnc(Cc2ccccc2)s1)C1CCN(C(=O)c2cccs2)CC1 | 3% | nt | nt | nt
O=S(=O)(c1cccc(F)c1)N1CCC(Oc2ccc(-n3cnnn3)cc2)CC1 | nt | i | i | 17%
O=C(Nc1ccc(C(O)(C(F)(F)F)C(F)(F)F)cc1)c1ccc(Cl)cc1 | nt | nt | i | nt
Cc1ccc(CC2(C)C(=O)Nc3c(Cl)cccc32)cc1 (stereo unspecified) | 6.3µM* | i | i | -3%
CCOc1ccc(C(=O)CCC(=O)NCC(=O)Nc2ccc(F)c(F)c2F)cc1 | 28µM* | i | i | 19%
COc1cccc(-c2nnc(NC(=O)c3ccc(Cl)s3)o2)c1 | ? | ? | i | 10µM*
Cc1cc(C)nc(NC(=NCCc2c[nH]c3ccccc23)NC(=O)Nc2ccc(Cl)cc2)n1 | -34% | i | nt | 22µM*
CCCCN=C(N)NC(=O)OCc1ccccc1 | nt | nt | i | nt
O=C(Nc1nc(-c2cccs2)cs1)c1ccc(Cl)cc1 | -33% | i | i | 35µM*
CC(C)(C)C(=O)Nc1cc(-c2cccc(Br)c2)nn1-c1ccccc1 | nt | i | i | 22µM*
N#Cc1c(N)nc2c(c1-c1ccc(Br)s1)CCCC2 | -2% | i | nt | 12%
Cc1cc(SCC(=O)NC(=O)NCc2ccco2)nc2ccccc12 | -1% | i | ? | ?
NC(=O)N/N=C/C=C/c1ccccc1 | -19% | i | i | 4µM*
Cc1ccc(Nc2nc(-c3sc(N)nc3C)cs2)cc1 | -20% | i | ? | 16%
CCNc1nc(N2CCCCC2)nc(-n2nnc(C(=O)OCC)c2C)n1 | 0% | i | i | 18µM*
COc1cccc(-c2nc(NC(C)C)c3ccccc3n2)c1O | -2% | i | i | 20µM*
Cc1ccc(NC(=O)CSc2nnc(-c3cccnc3)n2Cc2ccco2)cc1C | nt | nt | i | nt
CCOC(=O)C1CCCN(C(=O)c2sc3nc(-c4ccc(OC)cc4)cn3c2C)C1 (stereo unspecified) | nt | i | ? | 11µM*
COc1cc(NC(=O)c2ccccc2Cl)c2ncccc2c1 | 3% | i | i | 20µM*
COC(=O)C[C@H]1CC[C@@H]2[C@@H](COc3ccc(NC(=O)c4ccccc4)cc3C(=O)N2C)O1 | nt | nt | i | nt
S=c1[nH]c(-c2ccccc2)cn1/N=C/c1ccccc1Br | -19% | ? | i | ?
COc1ccc(C(=O)NNC(=S)NC(=O)c2ccc(OC)cc2)cc1 | 13% | ? | i | 19%
O=S(=O)(c1ccc2c(c1)CCCC2)N1CCN(c2nc(-c3cccs3)nc3ccccc23)CC1 | 1% | nt | nt | nt
COc1ccc([C@H]2CC(=O)C=C(c3ccc(NC(C)=O)cc3)C2)cc1OC | 2% | i | i | 9%
SMILES | aSyn rescue | Abeta yeast res | FUS suppressor | TDP-43 yeast inh
O=C(Oc1cccc2cccnc12)c1ccco1 | -1% | i | i | -79%
Cc1ccc(C(=O)N2CCC(Oc3cccnc3)CC2)cc1 | nt | nt | i | nt
Cc1ccc(Cl)cc1N1CCN(C(=O)CCS(=O)(=O)c2ccc3c(c2)oc(=O)n3C)CC1 | nt | i | i | ?
CCOc1ccc2c(c1)c(=O)c(S(=O)(=O)c1ccc(Cl)cc1)cn2Cc1ccccc1C | nt | i | i | 9%
CC1CCCN(S(=O)(=O)c2ccc(CN3C(=O)c4cccnc4C3=O)cc2)C1 (stereo unspecified) | 0.56µM* | i | i | ?
C[C@H]1[C@H](c2ccccc2)OC(O)([C@H](Cc2ccccc2)NC(=O)OC(C)(C)C)CN1C (stereo partly specified) | nt | nt | i | nt
COc1ccc(-n2cc(-c3ccccc3)c3c(NC4CCCC4)ncnc32)cc1 | nt | i | i | 22µM*
Cc1cccc(N=Nc2c(C)nn(-c3ccccc3)c2N)c1C | -20% | i | nt | 20µM*
CN(CC1COc2ccccc2O1)C(=S)Nc1ccccc1 (stereo unspecified) | 14% | ? | i | 13µM*
CCOc1ccc(CCNC(=O)CSCc2nc(-c3cccc(C)c3)oc2C)cc1OCC | nt | i | i | 0%
O=C(O)Cn1cc(C(=O)c2cccs2)c2ccccc21 | 7% | i | i | -16%
Cc1ccc(CSc2ncc(Cl)c(C(=O)NCCc3ccc(S(N)(=O)=O)cc3)n2)cc1 | nt | i | i | 14%
N#CCC[C@@H]1CC[C@]2(CCCN(C(=O)c3ccc4ccccc4n3)C2)O1 | nt | nt | i | nt
O=C(c1ccc2nc(N3CCOCC3)sc2c1)N1CCN(C(=O)c2ccco2)CC1 | 4% | i | i | 23%
C#CCOCCOCCOCCNc1nc(N2CCN(C(=O)CCCCCCCCCCNC(=O)Cn3cc(C[C@@H](C)O)nn3)CC2)nc(N2CCN(C(=O)CCCCCCCCCCNC(=O)[C@@H](CCSC)n3cc(CCO)nn3)CC2)n1 | -1% | i | 4µM* | 8%
Cc1noc(C)c1COc1cccc(C(=O)Nc2ccc(C#N)cc2)c1 | -2% | i | i | 14µM*
COc1ccc(/C=N/NC(=O)c2ccoc2C)cc1COc1ccc(Cl)cc1 | 15% | ? | ? | 14µM*
CC1(C)CCc2cc(O)ccc2O1 | -10% | nt | nt | nt
COc1ccc(NC(=O)c2cc(-c3ccc(F)cc3OC(C)C)n[nH]2)c(OC)c1 | -19% | i | i | 25µM*
COC(=O)CNC(c1ccccc1)c1cc(Br)ccc1NC(=O)CCN1CCOCC1 (stereo unspecified) | 7% | i | ? | ?
Cc1nn(Cc2ccc(F)cc2)c2sc(C(=O)Nc3ccc(N4CCOCC4)cc3N3CCOCC3)cc12 | 10% | i | nt | 14µM*
COC(=O)c1ccc(-n2c(C)cc(C(=O)CCl)c2C)cc1 | -23% | i | i | ?
COc1ccc(-c2csc(N3CCSCC3)n2)cc1 | -4% | i | i | 9%
CCOc1ccccc1NC(=O)Cn1c(=O)n(Cc2ccco2)c(=O)c2ccc(C(=O)NC3CCCC3)cc21 | 0% | i | i | 2%
CCOC(=O)c1cc(C#N)c(SC(C(=O)N2CCCCC2)c2ccccc2)nc1C (stereo unspecified) | 12% | nt | nt | nt
SMILES | aSyn rescue | Abeta yeast res | FUS suppressor | TDP-43 yeast inh
Cc1ccc(-n2c(SCC(=O)Nc3ccc(S(=O)(=O)Nc4cc(C)nc(C)n4)cc3)nnc2-c2ccc(C(C)(C)C)cc2)cc1 | nt | nt | 22µM* | nt
O=c1cc(CSc2ccc(Cl)cc2)nc(-c2ccccn2)[nH]1 | 10µM* | ? | i | ?
CCCNC(=O)c1ccc(COc2ccc(C)cc2)o1 | -5% | i | i | 15%
CN(C(=S)Oc1ccc(C(=O)Nc2ccccc2)cc1)c1ccccc1 | 0% | i | nt | 13µM*
COC(=O)[C@@]12CCCN1[C@H](c1ccc(-c3ccc(OC)cc3)cc1)[C@@H]1C(=O)N(C)C(=O)[C@@H]12 | 1% | i | ? | 22µM*
COc1cccc(NC(=O)c2nc(SC)ncc2Cl)c1 | -15% | i | i | 2%

Compound activity (PubChem BioAssay)
